Sampled rows, rich in hits. Any-hit rate of the full collection: about 18%.
TDP1 cell noCPT: qHTS for Inhibitors of human tyrosyl-DNA phosphodiesterase 1 (TDP1): qHTS in cells in absence of CPT. DT40 Tdp1-/- hTDP1 cells, no CPT, ATP luminescence, 48 h. Potency, µM (doses to about 46.2 µM), for inactives: at the highest dose activity change, negative = growth inhibition, usual class: inhibitors. 420,000 compounds, 15% hits; further: nearly all actives have a fitted effect of over 55% in size
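Readout: luminescence from CellTiter-Glo after 30 min in the dark at RT. Cells: DT40 Tdp1-/- with stable hTDP1, 400/well. Exposure: compounds alone, ≥48 hr, 37 °C.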
VDR inh: blocks the human vitamin D receptor; VDR-SRC2-3 peptide fluorescence polarization, 2 h; P11473; Potency, µM, for the others: max response, negative = inhibition, hits mostly inhibitors; 400,000 compounds, 0.93% hits
Target sequence (P11473 whole entry, looked up): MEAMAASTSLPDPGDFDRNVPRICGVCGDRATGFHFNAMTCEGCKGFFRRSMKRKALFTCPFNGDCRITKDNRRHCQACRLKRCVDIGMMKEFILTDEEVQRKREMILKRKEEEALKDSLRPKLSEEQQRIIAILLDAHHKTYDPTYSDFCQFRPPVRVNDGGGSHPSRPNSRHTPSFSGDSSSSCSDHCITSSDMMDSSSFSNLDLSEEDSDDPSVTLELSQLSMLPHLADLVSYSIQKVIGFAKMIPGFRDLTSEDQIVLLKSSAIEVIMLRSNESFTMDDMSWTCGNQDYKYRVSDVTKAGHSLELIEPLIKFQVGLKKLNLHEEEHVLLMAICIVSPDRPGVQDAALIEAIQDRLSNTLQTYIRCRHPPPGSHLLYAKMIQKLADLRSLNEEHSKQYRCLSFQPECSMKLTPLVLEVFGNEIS
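FP read-out; VDR + SRC2-3 coactivator peptide; 23 nl compound by pintool; 2 h RT incubation; reagents held at 4 deg C, protected from light.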
TDP1 cell CPT: growth inhibition of DT40 Tdp1-/-;hTDP1 cells with camptothecin (screen for TDP1 inhibitors) | chicken DT40 Tdp1-/-;hTDP1 cells + 20 nM CPT, ATP luminescence, 48 h | AID 686979 | Potency, µM (top dose mostly 46.2 µM), inactives show at the top dose activity change, negative = growth inhibition, hits mostly inhibitors | 420,000 compounds, 12% hits; further: nearly all actives have a fitted effect of over 55% in size
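Chicken DT40 Tdp1-/- cells complemented with human TDP1, 400 cells/well, exposed to compounds plus 20 nM camptothecin for at least 48 h at 37 C; viability read as ATP content by CellTiter-Glo luminescence.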
TDP1 block: blocks human tyrosyl-DNA phosphodiesterase 1. AID 485290. 350,000 compounds, 0.28% hits. Potency, µM (top dose mostly 130 µM), without a hit: at the highest dose activity change, negative = inhibition, most hits filed as inhibitors. Q9NUW8. recombinant TDP1, AlphaScreen DNA substrate cleavage; further: nearly all actives have a fitted effect of over 40% in size
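AlphaScreen read-out: signal falls as enzyme removes the 3' tyrosine-FITC from a 5'-biotinylated DNA oligo (15 nM, 5 min, RT). Enzyme was E. coli-made recombinant Tdp1 at 1 nM, exposed to compound for 15 min beforehand; beads 10 ug/ml, 10 min.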
GCN5L2 inh: GCN5L2 (KAT2A) acetyltransferase inhibition; GCN5L2 HAT assay, ThioGlo1 CoA-SH fluorescence; Q92830; 390,000 compounds, 0.21% hits; Potency, µM (highest dose often 58.9 µM), for the others: at the highest dose activity change, negative = inhibition, actives largely listed as inhibitors
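Preincubate 20nM GCN5L2 with compound 15 min, RT → add 50uM ThioGlo1 + 75uM H3(1-25) + 70uM acetyl-CoA → read fluorescence 0 and 20 min. Primary qHTS; fluorescent artifacts likely.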
PLK1 PBD block: inhibitors of human PLK1 polo-box domain binding. 360,000 compounds, 2.8% hits. Potency, µM, inactives show max response, negative = inhibition, usual class: inhibitors. Plk1 PBD binding of FITC phosphopeptide, fluorescence polarization. P53350; further: series mostly up to about 57 µM; nearly all actives have a fitted effect of over 65% in size
Starred values were filed as active, the others as inactive; ? = inconclusive; / = not tested or not shown; [ ] = another dose, or the depositor's remark. The call rests on the fitted dose curve; in most records, active means well fitted curve in the direction sought with a large enough effect; inconclusive means small, poorly fitted or top-dose-only effect, or another doubt; inactive means no such curve, though single readings can be large; an effect the other way counts as inactive or inconclusive. On the % scale 0 is the no-effect control and ±100 the full control effect; potency means the concentration at half of the fitted maximal effect.

SMILES | TDP1 cell noCPT | VDR inh | TDP1 cell CPT | TDP1 block | GCN5L2 inh | PLK1 PBD block
CC(=O)Nc1cc(-c2cccc(CO)c2)cn2c(-c3ccc(C(C)=O)cc3)cnc12 | 21µM* | / | ? | / | / | -16%
FC(F)(F)c1ccc(/C=N/n2c(COc3ccccc3)n[nH]c2=S)cc1 | 16% | -13% | -22% | / | -12% | 27µM*
CCCCn1c(N)c(N(CCOC)C(=O)c2ccc(-c3ccc(C(C)=O)cc3)o2)c(=O)[nH]c1=O | -20% | -1% | -3% | 0% | -16% | -1%
Cc1ccc(-n2ncc3c(Nc4ccc5c(c4)OCCO5)ncnc32)cc1Cl | 23µM* | 13% | ? | 3% | 4% | /
O=C(O)c1cc(O)ccc1NC(=O)c1cccc2ccccc12 | -19% | -9% | -6% | 5% | -8% | -18%
COc1cc(CC(=O)Nc2ccc3c(c2)CCC3)cc(OC)c1OC | 12µM* | -2% | 9.2µM* | 2% | -3% | 5%
CCC(C)n1nnc2c(=O)oc3ccccc3c21 (stereo not given) | -13% | 12% | -1% | 4% | -4% | 1%
Clc1ccc(-c2ccc(/C=N/Nc3nncc(-c4ccccc4)n3)o2)cc1 | ? | -13% | ? | 8% | -6% | 0%
COc1ccccc1C1C2=C(CC(C)(C)CC2=O)N(CC(=O)O)C2=C1C(=O)CC(C)(C)C2 | 11% | -19% | 2% | / | -13% | 0%
CC(C)(C)n1nnnc1C(c1ccccc1)N1CCN(C/C=C/c2ccccc2)CC1 (stereo not given) | ? | / | ? | / | / | -2%
CC(=O)Nc1ccc(NC(=O)C(Cc2ccccc2)NC(=O)C2CCCCC2)cc1 (stereo not given) | -3% | -3% | -10% | 5% | 8% | -7%
CC(C)C[C@H](NC(=O)[C@@H](Cc1c[nH]c2ccccc12)NC(=O)[C@H](Cc1ccc(O)cc1)NC(=O)[C@H](CO)NC(=O)[C@H](Cc1c[nH]c2ccccc12)NC(=O)[C@H](Cc1cnc[nH]1)NC(=O)[C@@H]1CCC(=O)N1)C(=O)N[C@@H](CCCN=C(N)N)C(=O)N1CCC[C@@H]1C(=O)NCC(N)=O | -15% | / | 9% | / | / | /
O=C(NC1CCN(Cc2ccccc2)CC1)C1CCCN(c2nnc(-n3cccc3)s2)C1 (stereo not given) | ? | -5% | ? | 8% | -5% | -4%
Cc1ccc(C)c(CC(=O)N2CCCCC2c2cc(C(=O)Nc3cccc(C#N)c3)no2)c1 (stereo not given) | 23µM* | / | 23µM* | / | / | -6%
COC(=O)C1=C(C)NC(=S)N(C(C)=O)C1c1ccc(OC)c(OC)c1 (stereo not given) | -2% | -12% | -8% | -3% | 0% | -12%
Cc1ccc(C)c(N2CCN(c3cc(C)nc4c(-c5ccc(Cl)cc5)c(C)nn34)CC2)c1 | -8% | 11% | 10% | 8% | -3% | /
COc1cc(OC)cc(C(=O)N2CC(=O)Nc3ccc(Cl)cc3C2c2ccccc2)c1 (stereo not given) | ? | -21% | ? | 6% | -3% | /
Cc1ccccc1OCC(=O)Nc1ccccc1N1CCCCC1 | 21µM* | 13% | ? | 2% | -10% | 0%
COc1ccc(C(CNC(=O)c2cccc(S(=O)(=O)NCc3ccccc3)c2)N2CCOCC2)cc1 (stereo not given) | 21µM* | -17% | ? | -3% | -4% | -1%
Cc1cccc(Cn2nnc3c2C(=O)c2ccccc2C3=O)c1 | 4.6µM* | -8% | 9.2µM* | 3% | -3% | -6%
O=C(CC1CCCC1)NCCS(=O)(=O)N1CCN(c2ccccc2F)CC1 | ? | 10% | ? | 0% | 0% | -8%
O=C(c1ccoc1)N1CCCC(N2CCN(c3cccc(Cl)c3)CC2)C1 (stereo not given) | -26% | -10% | ? | 4% | -10% | -5%
O=C(c1ccc2c(=O)n(Cc3ccc(Cl)cc3)c(=S)[nH]c2c1)N1CCCC1 | ? | -3% | -18% | 1% | -5% | -6%
CN(C)c1nc(NC(C)(C)C)nc(NC(C)(C)C)n1 | 21µM* | 8% | ? | 2% | -8% | -11%
CCOc1ccc(/C=C(\C)C(=O)c2c(C)cc(C)[nH]c2=O)cc1 | 3% | -5% | -4% | / | -11% | -4%
SMILES | TDP1 cell noCPT | VDR inh | TDP1 cell CPT | TDP1 block | GCN5L2 inh | PLK1 PBD block
O=C(C#Cc1ccccc1)Nc1ccc(F)cc1 | 12µM* | 8% | ? | / | -12% | -15%
COc1cccc(/C=N/NC(=O)C(=O)N/N=C/c2cccc(OC)c2O)c1O | 1.6µM* | -14% | 1µM* | 5% | -1% | -13%
COCCNC(=S)NN=C1CCC(c2ccccc2)CC1 (stereo not given) | 5.2µM* | 4% | ? | 9% | -11% | -1%
O=C(C[C@H]1C/C=C\CC[C@@H](Cc2ccc(F)cc2)C(=O)OCCNC1=O)NCCO | -24% | -11% | -21% | 1% | -1% | 2%
Nc1cc(=O)[nH]c(SCC(=O)N2N=C(c3ccc(Cl)cc3)CC2c2ccco2)n1 (stereo not given) | ? | 5% | 18µM* | 5% | -6% | -16%
Cc1ccc(C(C)(C)C)cc1S(=O)(=O)Nc1ncnc2sccc12 | 1% | 15% | -1% | -1%[56.1 µM] | -1% | 0%
OC(Cc1cccc(Br)c1)c1ncc(-c2cccc(C(F)(F)F)c2)[nH]1 (stereo not given) | 16µM* | / | ? | / | / | 10%
COc1ccccc1CNC(=O)CSc1ccccc1 | -8% | -2% | 0% | 5% | -2% | -4%
Cn1c(=O)n(C)c2cc([N+](=O)[O-])c(N3CCN(C(=O)c4ccccc4Br)CC3)cc21 | 21µM* | 18% | ? | 5% | -5% | -15%
Cc1ccc(NC(=O)Cn2c(=O)oc3cc(S(=O)(=O)N4CCCCC4)ccc32)c(C)c1 | 8.2µM* | 4% | 6.5µM* | 4% | -5% | /
CN(Cc1ccco1)C(=O)c1ccc2c(c1)N(Cc1ccccc1F)C(=O)c1ccccc1S2 | ? | 1% | 21µM* | 0% | -12% | /
O=C(CCC(=O)N1CCSc2ccccc21)NC1CCCCC1 | -27% | 7% | ? | / | ? | -3%

High-throughput results from PubChem BioAssay.
